Among all 5,500 compounds or so, about 2,000 (36%) were called active. Inconclusive results (about 18%) are left out. Cut-off read from the data, not from the text of the source: active = normalized growth mostly below about 0.91 (no sharp cut-off); inconclusive = no clear call, values can overlap the other calls; inactive = mostly above about 0.92. Some of the results follow.
Test: chemical genetic growth profiling, strain panel (AID 1159580);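 note: tested at 20 µM; growth read once vehicle control cultures reached saturation at 30 °C; 1 = growth at the plate median or of vehicle wells; lower values mean less growth of the strain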
Conditions: growth OD

Measured: normalized growth

CCC(Cc1c(I)cc(I)c(N)c1I)C(=O)O (stereo unspecified)
active: S. cerevisiae deletion strains, locus YLR113W, strain HOG1, stronger effect = lower value 0.127 | S. cerevisiae deletion strains, locus YLR221C, strain rsa3, stronger effect = lower value 0.876 | S. cerevisiae deletion strains, locus YLR258W, strain gsy2, stronger effect = lower value 0.909 | S. cerevisiae deletion strains, locus YLR262C, strain YPT6 (second series), stronger effect = lower value 0.698 | S. cerevisiae deletion strains, locus YLR320W, strain mms22, stronger effect = lower value 0.873 | S. cerevisiae deletion strains, locus YNL071W, strain lat1, stronger effect = lower value 0.689 | S. cerevisiae deletion strains, locus YNL183C, strain NPR1, stronger effect = lower value 0.0218 | S. cerevisiae deletion strains, locus YOR070C, strain gyp1, stronger effect = lower value 0.917 | S. cerevisiae deletion strains, locus YOR231W, strain MKK1, stronger effect = lower value 0.113 | S. cerevisiae deletion strains, locus YPL256C, strain CLN2, stronger effect = lower value 0.126
inactive: S. cerevisiae deletion strains, locus YKL009W, strain mrt4, stronger effect = lower value 0.974 | S. cerevisiae deletion strains, locus YKL068W, stronger effect = lower value 0.986 | S. cerevisiae deletion strains, locus YKL085W, strain MDH1 (second series), stronger effect = lower value 0.982 | S. cerevisiae deletion strains, locus YKL085W, strain MDH1, stronger effect = lower value 0.982 | S. cerevisiae deletion strains, locus YKL160W, strain elf1, stronger effect = lower value 0.961 | S. cerevisiae deletion strains, locus YKL190W, strain CNB1, stronger effect = lower value 1 | S. cerevisiae deletion strains, locus YKR001C, strain vps1, stronger effect = lower value 0.996 | S. cerevisiae deletion strains, locus YKR026C, strain gcn3, stronger effect = lower value 0.946 | S. cerevisiae deletion strains, locus YKR091W, strain srl3, stronger effect = lower value 0.941 | S. cerevisiae deletion strains, locus YLL001W, strain dnm1, stronger effect = lower value 0.977 | S. cerevisiae deletion strains, locus YLL026W, stronger effect = lower value 0.96 | S. cerevisiae deletion strains, locus YLL041C, strain sdh2, stronger effect = lower value 0.954 | S. cerevisiae deletion strains, locus YLR027C, strain aat2, stronger effect = lower value 0.964 | S. cerevisiae deletion strains, locus YLR039C, strain RIC1, stronger effect = lower value 0.933 | S. cerevisiae deletion strains, locus YLR058C, strain SHM2, stronger effect = lower value 1 | S. cerevisiae deletion strains, locus YLR102C, strain apc9, stronger effect = lower value 0.999 | S. cerevisiae deletion strains, locus YLR262C, strain YPT6, stronger effect = lower value 0.936 | S. cerevisiae deletion strains, locus YLR268W, strain sec22, stronger effect = lower value 1 | S. cerevisiae deletion strains, locus YLR330W, strain CHS5, stronger effect = lower value 0.999 | S. cerevisiae deletion strains, locus YLR342W, strain FKS1 (second series), stronger effect = lower value 1 | S. cerevisiae deletion strains, locus YLR342W, strain FKS1, stronger effect = lower value 0.944 | S. cerevisiae deletion strains, locus YLR357W, strain rsc2, stronger effect = lower value 1.02 | S. cerevisiae deletion strains, locus YLR370C, strain arc18, stronger effect = lower value 0.95 | S. cerevisiae deletion strains, locus YLR371W, strain rom2, stronger effect = lower value 1 | S. cerevisiae deletion strains, locus YLR384C, strain iki3, stronger effect = lower value 0.954 | S. cerevisiae deletion strains, locus YLR418C, strain cdc73, stronger effect = lower value 1.02 | S. cerevisiae deletion strains, locus YML016C, strain PPZ1, stronger effect = lower value 0.995 | S. cerevisiae deletion strains, locus YML032C, strain rad52, stronger effect = lower value 1.02 | S. cerevisiae deletion strains, locus YML120C, strain ndi1, stronger effect = lower value 0.95 | S. cerevisiae deletion strains, locus YML124C, strain tub3, stronger effect = lower value 0.992 | S. cerevisiae deletion strains, locus YMR058W, strain fet3, stronger effect = lower value 0.944 | S. cerevisiae deletion strains, locus YMR078C, strain ctf18, stronger effect = lower value 1 | S. cerevisiae deletion strains, locus YMR125W, strain sto1, stronger effect = lower value 0.948 | S. cerevisiae deletion strains, locus YMR129W, stronger effect = lower value 0.932 | S. cerevisiae deletion strains, locus YMR205C, strain PFK2, stronger effect = lower value 0.906 | S. cerevisiae deletion strains, locus YMR223W, strain ubp8, stronger effect = lower value 1.01 | S. cerevisiae deletion strains, locus YMR231W, strain pep5, stronger effect = lower value 0.97 | S. cerevisiae deletion strains, locus YMR263W, strain SAP30, stronger effect = lower value 0.989 | S. cerevisiae deletion strains, locus YMR307W, strain GAS1, stronger effect = lower value 0.963 | S. cerevisiae deletion strains, locus YNL067W, strain RPL9B, stronger effect = lower value 1.01 | S. cerevisiae deletion strains, locus YNL128W, strain TEP1, stronger effect = lower value 1.01 | S. cerevisiae deletion strains, locus YNL153C, strain GIM3, stronger effect = lower value 1.01 | S. cerevisiae deletion strains, locus YNL209W, strain ssb2, stronger effect = lower value 0.966 | S. cerevisiae deletion strains, locus YNL233W, strain BNI4, stronger effect = lower value 1.01 | S. cerevisiae deletion strains, locus YNL248C, strain rpa49, stronger effect = lower value 0.887 | S. cerevisiae deletion strains, locus YNL250W, strain rad50, stronger effect = lower value 0.994 | S. cerevisiae deletion strains, locus YNL271C, strain bni1, stronger effect = lower value 0.979 | S. cerevisiae deletion strains, locus YNL298W, strain CLA4, stronger effect = lower value 0.981 | S. cerevisiae deletion strains, locus YNL307C, strain MCK1, stronger effect = lower value 0.997 | S. cerevisiae deletion strains, locus YNL322C, strain KRE1 (second series), stronger effect = lower value 0.932 | S. cerevisiae deletion strains, locus YNL322C, strain KRE1, stronger effect = lower value 1 | S. cerevisiae deletion strains, locus YNR049C, strain mso1, stronger effect = lower value 0.925 | S. cerevisiae deletion strains, locus YNR052C, strain pop2, stronger effect = lower value 0.998 | S. cerevisiae deletion strains, locus YOL006C, strain TOP1, stronger effect = lower value 1.01 | S. cerevisiae deletion strains, locus YOL012C, strain htz1 1.15 | S. cerevisiae deletion strains, locus YOL147C, strain pex11, stronger effect = lower value 0.999 | S. cerevisiae deletion strains, locus YOR001W, strain rrp6, stronger effect = lower value 1 | S. cerevisiae deletion strains, locus YOR061W, strain CKA2, stronger effect = lower value 0.997 | S. cerevisiae deletion strains, locus YOR069W, strain VPS5, stronger effect = lower value 0.999 | S. cerevisiae deletion strains, locus YOR080W, strain dia2, stronger effect = lower value 0.95 | S. cerevisiae deletion strains, locus YOR083W, strain WHI5, stronger effect = lower value 0.949 | S. cerevisiae deletion strains, locus YOR106W, strain vam3, stronger effect = lower value 0.943 | S. cerevisiae deletion strains, locus YOR136W, strain idh2, stronger effect = lower value 1.02 | S. cerevisiae deletion strains, locus YOR144C, strain elg1, stronger effect = lower value 0.985 | S. cerevisiae deletion strains, locus YOR184W, strain ser1, stronger effect = lower value 1.01 | S. cerevisiae deletion strains, locus YOR265W, strain rbl2, stronger effect = lower value 0.951 | S. cerevisiae deletion strains, locus YOR270C, strain vph1, stronger effect = lower value 0.784 | S. cerevisiae deletion strains, locus YOR290C, strain snf2, stronger effect = lower value 0.92 | S. cerevisiae deletion strains, locus YOR316C, strain cot1, stronger effect = lower value 0.999 | S. cerevisiae deletion strains, locus YPL051W, strain arl3, stronger effect = lower value 0.925 | S. cerevisiae deletion strains, locus YPL055C, strain LGE1, stronger effect = lower value 1.04 | S. cerevisiae deletion strains, locus YPL078C, strain atp4, stronger effect = lower value 0.974 | S. cerevisiae deletion strains, locus YPL106C, strain sse1, stronger effect = lower value 0.951 | S. cerevisiae deletion strains, locus YPL240C, strain hsp82, stronger effect = lower value 0.939 | S. cerevisiae deletion strains, locus YPL241C, strain CIN2, stronger effect = lower value 0.975 | S. cerevisiae deletion strains, locus YPR119W, strain clb2, stronger effect = lower value 0.988 | S. cerevisiae deletion strains, locus YPR141C, strain kar3, stronger effect = lower value 0.988 | S. cerevisiae deletion strains, locus YPR163C, strain tif3, stronger effect = lower value 1.01 | S. cerevisiae deletion strains, locus YPR167C, strain met16, stronger effect = lower value 1 | S. cerevisiae deletion strains, strain wtn01, stronger effect = lower value 1 | S. cerevisiae strains, strain wild type, stronger effect = lower value 0.999

Source: PubChem BioAssay AID1159580 (chemical genetic matrix, 2015)
